Data taken from PubChem BioAssay.
Inconclusive results are not listed. Active and inactive are the calls of the source.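 The calls were made as follows, unless noted: active = cell viability at or below a set limit in both duplicate runs, the limit being the all-compound median minus 4 SD (cut at about 23% in these data, passing the limit was not always enough); inconclusive = no clear call, values can overlap the other calls; inactive = the rest.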

Columns and labels:
[1] = reducers of endogenous Her2 protein level, primary screen, SKBR3 breast tumor cells, AlphaScreen, ATP viability (AID 461;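 active = Her2 level under about 52% in both replicate screens, with viability over 70% of control, limit read from the data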;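 as to Her2 level: lower value means less Her2 protein in the cells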;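 as to viability: percent of carrier control wells set as 100% viability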); details: 18-24 h, measured here: SKBR3 viability, ATP luminescence, at 10 µM
[2] = target: Receptor tyrosine-protein kinase erbB-2 (Homo sapiens) (UniProt P04626); experiment: as above; details: 18-24 h, at 10 µM, stronger effect = lower value
Sequence of Receptor tyrosine-protein kinase erbB-2 (Homo sapiens) (P04626 whole entry, looked up): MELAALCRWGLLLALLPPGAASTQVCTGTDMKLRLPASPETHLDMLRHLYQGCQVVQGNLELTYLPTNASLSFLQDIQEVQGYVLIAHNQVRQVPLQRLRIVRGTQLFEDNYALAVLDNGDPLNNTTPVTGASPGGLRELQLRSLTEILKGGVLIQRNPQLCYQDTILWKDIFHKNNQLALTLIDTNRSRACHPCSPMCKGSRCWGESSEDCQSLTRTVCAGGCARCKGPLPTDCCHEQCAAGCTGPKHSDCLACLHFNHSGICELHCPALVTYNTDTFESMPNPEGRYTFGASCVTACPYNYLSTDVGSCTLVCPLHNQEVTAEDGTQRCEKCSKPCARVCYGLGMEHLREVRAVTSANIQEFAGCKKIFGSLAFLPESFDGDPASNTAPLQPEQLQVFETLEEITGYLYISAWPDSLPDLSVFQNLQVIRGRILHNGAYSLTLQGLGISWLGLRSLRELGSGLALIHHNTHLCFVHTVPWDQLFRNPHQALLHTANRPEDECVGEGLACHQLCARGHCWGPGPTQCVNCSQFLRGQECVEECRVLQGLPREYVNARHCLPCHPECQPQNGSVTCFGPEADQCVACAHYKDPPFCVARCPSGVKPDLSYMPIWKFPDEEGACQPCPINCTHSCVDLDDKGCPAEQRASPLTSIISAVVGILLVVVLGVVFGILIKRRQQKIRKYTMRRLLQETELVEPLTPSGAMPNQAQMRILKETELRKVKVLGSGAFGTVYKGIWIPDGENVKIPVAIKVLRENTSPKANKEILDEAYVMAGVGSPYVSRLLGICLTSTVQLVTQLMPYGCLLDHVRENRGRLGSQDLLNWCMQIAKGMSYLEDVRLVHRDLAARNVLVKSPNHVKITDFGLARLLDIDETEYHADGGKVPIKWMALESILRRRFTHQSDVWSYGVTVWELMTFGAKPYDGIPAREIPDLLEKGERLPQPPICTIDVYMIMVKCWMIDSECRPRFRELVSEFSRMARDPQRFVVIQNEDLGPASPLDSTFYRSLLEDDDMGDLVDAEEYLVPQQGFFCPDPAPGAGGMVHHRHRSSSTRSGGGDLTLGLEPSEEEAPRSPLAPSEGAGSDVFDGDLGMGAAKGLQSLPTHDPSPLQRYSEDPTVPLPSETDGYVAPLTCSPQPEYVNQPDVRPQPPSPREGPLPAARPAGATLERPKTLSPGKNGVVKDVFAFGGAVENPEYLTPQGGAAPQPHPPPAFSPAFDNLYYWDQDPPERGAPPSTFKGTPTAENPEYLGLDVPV

[3] = SK-BR-3 cell growth inhibitors, pilot screen, 24 h, human (AID 572;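 active = viability at or below 10% of carrier control in both of two separate runs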;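 also: compound exposure lasted between 18 and 24 h rather than exactly 24 h; 100% = carrier-treated control wells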); details: SK-BR-3 viability, CellTiter-Glo luminescence, at 10 µM, stronger effect = lower value
[4] = HUVEC growth inhibition – cell-based, human, primary screen (AID 575;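 active = viability at or below 30% in both replicate assays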;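 also: 100% = median of untreated cell wells with 0.1% DMSO on each plate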); details: HUVEC proliferation, CellTiter-Glo luminescence, 72 h; at 10 µM; stronger effect = lower value
[5] = growth inhibitors of H69AR lung tumor, primary screen, human, duplicate replicates (AID 580;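 active = viability at or under a set limit in both replicates, limit being median viability minus 3 SD, cut at about 48% in these data, passing the limit was not always enough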;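 also: 100% = mean luminescence of untreated wells and 0% = no signal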); details: H69AR lung tumor cells viability, ATP luminescence, 72 h; at 10 µM; stronger effect = lower value
[6] = reversal of MRP1-mediated doxorubicin resistance, pilot screen, H69AR cells, doxorubicin co-treatment (AID 601;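 active = viability loss from added drug above about 55%, and viability with drug at most 40%, in both replicates, limit read from the data, passing the limit was not always enough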); details: CellTiter-Glo, 72 h, at 10 µM; for differential viability (reversal): stronger effect = higher value
[7] = 384-well plate pilot, post-Golgi transport modulator project, inhibition of yeast transport mutant growth (AID 636; in the data active = inhibition above about 31%); details: absorbance 615 nm, about 18 h, stronger effect = higher value
[8] = growth suppression of yeast trafficking mutant, preliminary HTS, modulators of trafficking downstream of Golgi apparatus project, 1536-format plate, OD 615 nm (AID 637; in the data active = inhibition above about 30%); details: yeast transport mutant growth, absorbance 615 nm, 18 h; stronger effect = higher value
[9] = OD615 S. cerevisiae growth inhibition, permissive medium, pilot counter-assay, permissive growth control for S. cerevisiae lifespan shortening project (AID 705;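 active = growth inhibition above 25% in both replicates, a cutoff set 3 SD above the mean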); details: OD615, 24 h, at 10 µM, stronger effect = higher value
[10] = Restrictive medium S. cerevisiae growth inhibition, OD615, pilot screen of yeast lifespan reduction project, restrictive growth control (AID 706;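 active = growth inhibition above a set limit, 3 SD over mean compound inhibition, in both replicates, cut at about 43% in these data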;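 also: modified DeaD lifespan yeast strain shifted to restrictive glucose medium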); details: OD615, 48 h, at 10 µM, stronger effect = higher value
[11] = viability gain of MRP-1-high H69AR cells under doxorubicin, pilot screen, MRP-1 activator project, CellTiter-Glo, duplicate (AID 807;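 active = viability increase at or above a cutoff of the median across tested compounds plus 3 SD, cut at about 8.5% in these data, passing the limit was not always enough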;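 also: compound pretreatment 18-22 h then 72 h combined with doxorubicin; 0% = doxorubicin alone and 100% = vehicle without doxorubicin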); details: H69AR viability with doxorubicin, CellTiter-Glo luminescence; at 10 µM; stronger effect = higher value
[12] = growth suppression of beta-catenin knockout HCT116, pilot screen, human colon tumor cells (AID 823); details: CellTiter-Glo, 60 h, at 10 µM, stronger effect = lower value;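 also: 0% = wells killed by 20 µM Hyamine and 100% = untreated DMSO cell wells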
[13] = growth suppression of PTEN-deleted HCT116, pilot screen, cell-based, HCT116 clonal line, CellTiter-Glo (AID 824;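 active = viability at or below 27.92% in each of two runs, the all-compound median minus 4 SD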;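 also: 0% = 20 µM Hyamine control and 100% = vehicle cell control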); details: 60 h, at 10 µM, stronger effect = lower value
[14] = inhibitors of the yeast RAM network, pilot screen, dse1pr::URA3 reporter, 5-FOA selection (AID 869;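 active = inhibition over a set limit, the all-compound mean plus 3 SD, in both replicate runs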;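 also: 0% = DMSO wells with no growth and 100% = 10 µM 1-NA-PP1 with full growth; RAM network block rescues cells from 5-FOA so hits raise OD615 growth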); details: S. cerevisiae dse1pr::URA3 5-FOA growth, OD615, 2 d; at 10 µM; stronger effect = higher value; strain carries analog-sensitive mutant Cbk1 kinase
[15] = RAM signaling pathway blockade in yeast – S. cerevisiae, Pdr1DBD-CYC8 efflux-inhibited sensitized strain, primary screen (AID 1298;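 active = RAM network inhibition above 8.4% in each of two replicates, 3 SD over the compound average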;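 also: 0% = DMSO untreated cells without growth and 100% = 10 µM 1-NA-PP1 full growth; higher means more yeast growth rescued from 5-FOA killing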); details: S. cerevisiae cbk1-as DSE1-URA3 strain, 5-FOA growth OD615, 2 d; at 50 µM; stronger effect = higher value
[16] = H69AR cells + 2 uM doxorubicin, measured here: viability with 2 uM doxorubicin, stronger effect = lower value
[17] = H69AR cells, compound alone cytotoxicity

Cc1nc2ccc(S(=O)(=O)NC(C(=O)N3CCCC3)C(C)C)cc2s1 (stereo unspecified)
88.5%: viability [1]
97.3%: viability [6, 17]
79.5%: viability [6, 16]
inactive: Her2 level [2] 106% | viability [3] 88.5% | viability [4] 111% | viability [5] 97.3% | differential viability (reversal) ([6]; H69AR cells + 2 uM doxorubicin) 17.8% | inhibition [7] -1.92% | inhibition [8] -0.5% | growth inhibition [9] 3.5% | growth inhibition [10] 11.5% | viability increase [11] -2.03% | viability [12] 92.2% | viability [13] 91.2% | inhibition [14] 2.62% | RAM network inhibition [15] 0.27%

CCOC(=O)N1CCN(Cc2nc3c(c(=O)n(C)c(=O)n3C)n2Cc2ccc(F)cc2)CC1
72.6%: viability [6, 17]
86.5%: viability [1]
inactive: Her2 level [2] 101% | viability [3] 86.5% | viability [4] 92.9% | viability [5] 72.6% | differential viability (reversal) ([6]; H69AR cells + 2 uM doxorubicin) -0.205% | inhibition [7] -4.27% | inhibition [8] 3.67% | growth inhibition [9] -5.48% | growth inhibition [10] 5.73% | viability increase [11] -3.14% | viability [12] 93.3% | viability [13] 81.7% | inhibition [14] 0.44% | RAM network inhibition [15] 0.36%
72.8%: viability [6, 16]

CCOC(=O)c1csc(NC(=O)C2CCCCC2)n1
70.2%: viability [6, 16]
inactive: Her2 level [2] 90% | viability [3] 81% | viability [4] 95% | viability [5] 96.5% | differential viability (reversal) ([6]; H69AR cells + 2 uM doxorubicin) 26.3% | inhibition [7] -1.47% | inhibition [8] 0.83% | growth inhibition [9] -5.67% | growth inhibition [10] 7.35% | viability increase [11] 2.52% | viability [12] 91.4% | viability [13] 94.6% | inhibition [14] 0.89% | RAM network inhibition [15] 0.47%
81%: viability [1]
96.5%: viability [6, 17]
